# Reference: PubChem BioAssay (Tox21)
# Values without a mark were called inactive. Results filed as inconclusive are left out. Active and inactive are the calls of the source. Calls come from the whole dose curve; as a rule, active = well fitted curve in the direction sought with a large enough effect in the repeat runs; inconclusive = weak or mixed curves; inactive = no such curve, though single readings can be large; an effect the other way counts as inactive or inconclusive.
# Tested on: not listed separately
# Experiment: qHTS assay to identify small molecule antagonists of the androgen receptor (AR) signaling pathway - cell viability counter screen (AID 743033; note: nearly all actives have a fitted effect of over 45% in size)
# Settings: AR-bla HEK293 viability, CellTiter-Glo luminescence, 16 h; series mostly up to 58.5 µM; activity change, negative = cytotoxicity: at the top concentration
# % is set by controls: 0 for no effect and ±100 for the full control effect.
Structure (SMILES),"activity change, negative = cytotoxicity",Potency
N#Cc1c(Cl)cccc1Cl,0.522%,–
CC1(C(=O)Nc2ccc(O)c(Cl)c2Cl)CCCCC1,-21.8%,–
N#CCCC#N,13%,–
O=S(=O)(O)C(F)(F)C(F)(F)C(F)(F)C(F)(F)C(F)(F)C(F)(F)F,0.116%,–
CCC(C)n1c(=O)[nH]c(C)c(Br)c1=O (stereo unspecified),6.15%,–
COc1cc(OC)nc(Sc2cccc(Cl)c2C(=O)O)n1,1.52%,–
CC(C=O)Cc1ccc2c(c1)OCO2 (stereo unspecified),-5.84%,–
C[C@]1(O)CC[C@H]2[C@@H]3CCC4=CC(=O)CC[C@]4(C)[C@@]3(F)[C@@H](O)C[C@@]21C,–,inactive
CN/C(=N\[N+](=O)[O-])NCC1CCOC1 (stereo unspecified),10.5%,–
O=C(O)c1cccc(Cl)c1,4.31%,–
COc1ccc2c(c1OC)CN1CCc3cc4c(cc3C1C2)OCO4 (stereo unspecified),-25% [at 27 µM],–
CC(C)CC(N(C)C)C1(c2ccc(Cl)cc2)CCC1 (stereo unspecified),-19.9%,–
COC(=O)C1=CCCN(C)C1,0.753%,–
OC(c1ccc(F)cc1)(c1cncnc1)c1ccccc1Cl (stereo unspecified),-13.3%,–
OCCBr,0.463%,–
C=C(C)CN(CC)c1c([N+](=O)[O-])cc(C(F)(F)F)cc1[N+](=O)[O-],2.84%,–
ClCC(Cl)Cl,-16% [at 78.9 µM],–
CCN(Cc1ccc(Cl)nc1)/C(=C/[N+](=O)[O-])NC,4.85%,–
ClC(Cl)(Cl)C(Cl)(Cl)Cl,1.17% [at 78.9 µM],–

# Molecular target: Androgen receptor (Homo sapiens) (UniProt P10275)
# Experiment: qHTS assay to identify small molecule agonists of the androgen receptor (AR) signaling pathway using the MDA cell line (AID 743040; note: nearly all actives have a fitted effect of over 20% in size)
# Settings: MDA-kb2 AR-luc cells, MMTV luciferase, 16 h; series mostly up to 70.3 µM; activity change: at the top concentration
# In short: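 Human breast carcinoma MDA-kb2 reporter cells (MMTV-luc, AR/GR elements) were treated for 16 h at 37C in 0% CO2 following a 5 h settling period. Signal was quantified by ONE-Glo luminescence.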
# Androgen receptor (Homo sapiens), sequence (P10275 whole entry, looked up): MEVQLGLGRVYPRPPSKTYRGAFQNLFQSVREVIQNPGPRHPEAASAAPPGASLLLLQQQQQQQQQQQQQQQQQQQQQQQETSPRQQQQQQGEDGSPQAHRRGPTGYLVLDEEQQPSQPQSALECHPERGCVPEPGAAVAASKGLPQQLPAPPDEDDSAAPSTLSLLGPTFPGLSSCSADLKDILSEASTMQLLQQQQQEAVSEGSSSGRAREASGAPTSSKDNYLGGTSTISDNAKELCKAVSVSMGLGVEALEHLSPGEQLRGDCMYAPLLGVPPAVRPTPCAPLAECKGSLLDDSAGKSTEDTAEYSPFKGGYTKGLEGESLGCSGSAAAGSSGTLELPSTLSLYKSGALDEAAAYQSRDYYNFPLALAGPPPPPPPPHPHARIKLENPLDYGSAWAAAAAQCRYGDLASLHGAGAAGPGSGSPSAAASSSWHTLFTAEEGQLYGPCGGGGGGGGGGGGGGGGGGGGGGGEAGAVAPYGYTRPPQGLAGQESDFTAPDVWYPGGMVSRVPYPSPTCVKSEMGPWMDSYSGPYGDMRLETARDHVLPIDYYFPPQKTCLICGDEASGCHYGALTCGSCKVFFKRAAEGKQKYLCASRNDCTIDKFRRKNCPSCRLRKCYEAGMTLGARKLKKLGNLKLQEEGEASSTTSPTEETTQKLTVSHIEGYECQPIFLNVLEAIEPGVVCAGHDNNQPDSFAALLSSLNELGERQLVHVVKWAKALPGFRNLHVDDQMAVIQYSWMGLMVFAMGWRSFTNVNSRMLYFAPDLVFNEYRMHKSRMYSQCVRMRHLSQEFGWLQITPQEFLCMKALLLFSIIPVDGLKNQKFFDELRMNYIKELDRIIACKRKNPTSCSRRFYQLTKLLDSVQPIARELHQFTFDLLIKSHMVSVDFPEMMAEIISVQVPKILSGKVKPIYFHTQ
row,Structure (SMILES),activity change
1,COc1ccc2c(c1OC)CN1CCc3cc4c(cc3C1C2)OCO4 (stereo unspecified),"-1.04% [at 32.5 µM, hits give high values]"
2,CC(Oc1ccc(Oc2ncc(C(F)(F)F)cc2Cl)cc1)C(=O)O (stereo unspecified),-0.208%
3,CCC(C)(C)c1cc(-n2nc3ccccc3n2)c(O)c(C(C)(C)CC)c1,"-1.7% [at 95 µM, hits give high values]"

# Tested on: not listed separately
# Experiment: qHTS assay to identify small molecule antagonists of the androgen receptor (AR) signaling pathway using the MDA cell line - cell viability counter screen (AID 743041; note: nearly all actives have a fitted effect of over 45% in size)
# Settings: MDA-kb2 viability, CellTiter-Fluor, 16 h, cells co-treated with R1881 androgen agonist; series mostly up to 70.3 µM; viability change, negative = cytotoxic: at the top concentration
# In short: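 Same-well cytotoxicity was assessed by CellTiter-Fluor in MDA-kb2 AR-luc cells after 16 h of compound treatment under R1881 agonism.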
Structure (SMILES),"viability change, negative = cytotoxic",Potency
N#Cc1c(Cl)cccc1Cl,7.12%,–
CC1(C(=O)Nc2ccc(O)c(Cl)c2Cl)CCCCC1,-15.9%,–
CCC/C(=N\OCC)C1=C(O)CC(CC(C)SCC)CC1=O (stereo unspecified),11% [at 95 µM],–
CC1=NNC(=O)N(/N=C/c2cccnc2)C1,10.8%,–
N#CCCC#N,1.73%,–
O=S(=O)(O)C(F)(F)C(F)(F)C(F)(F)C(F)(F)C(F)(F)C(F)(F)F,-0.311%,–
COC(C)(C)C,3.69%,–
CCC(C)n1c(=O)[nH]c(C)c(Br)c1=O (stereo unspecified),6.18%,–
COc1cc(OC)nc(Sc2cccc(Cl)c2C(=O)O)n1,1.03%,–
CC(C=O)Cc1ccc2c(c1)OCO2 (stereo unspecified),-10.7%,–
[Cl][Sn]([Cl])([Cl])[Cl],5.46% [at 95 µM],–
C[C@]1(O)CC[C@H]2[C@@H]3CCC4=CC(=O)CC[C@]4(C)[C@@]3(F)[C@@H](O)C[C@@]21C,–,inactive
CCS(=O)(=O)C(C)(C)S(=O)(=O)CC,0.536%,–
CN/C(=N\[N+](=O)[O-])NCC1CCOC1 (stereo unspecified),4.32%,–
CCCSC(=O)Cl,0.745% [at 95 µM],–
CC1(C)CON(Cc2ccccc2Cl)C1=O,10.2%,–
O=C(O)c1cccc(Cl)c1,-2.81%,–

Structure (SMILES),"viability change, negative = cytotoxic",Potency
CCCCCCBr,-0.413% [at 95 µM],–
COc1ccc2c(c1OC)CN1CCc3cc4c(cc3C1C2)OCO4 (stereo unspecified),-21.9% [at 32.5 µM],–
CN1CCN(C(=O)O[C@H]2c3nccnc3C(=O)N2c2ccc(Cl)cn2)CC1,-3.16%,–
CC(C)CC(N(C)C)C1(c2ccc(Cl)cc2)CCC1 (stereo unspecified),-17.2%,–
COc1cc(OC)nc(NC(=O)NS(=O)(=O)c2ncccc2C(=O)N(C)C)n1,7.44%,–
Cc1cc(C)c(C(=O)P(=O)(C(=O)c2c(C)cc(C)cc2C)c2ccccc2)c(C)c1,-1.05%,–
Fc1ccc(C2(Cn3cncn3)OC2c2ccccc2Cl)cc1 (stereo unspecified),-3.49%,–
CCC(C)(C)c1cc(-n2nc3ccccc3n2)c(O)c(C(C)(C)CC)c1,-2.02% [at 95 µM],–
COC(=O)C1=CCCN(C)C1,-7.46%,–
CC(CCc1ccccc1)NC(C)C(O)c1ccc(O)cc1 (stereo unspecified),11.2%,–
OC(c1ccc(F)cc1)(c1cncnc1)c1ccccc1Cl (stereo unspecified),14.3%,–
OCCBr,0.0961%,–
C=C(C)CN(CC)c1c([N+](=O)[O-])cc(C(F)(F)F)cc1[N+](=O)[O-],9.47%,–
ClCC(Cl)Cl,13.5% [at 95 µM],–
CCN(Cc1ccc(Cl)nc1)/C(=C/[N+](=O)[O-])NC,2.88%,–
ClC(Cl)(Cl)C(Cl)(Cl)Cl,-0.534% [at 95 µM],–
c1coc(-c2nc3ccccc3[nH]2)c1,4.79%,–
